Source: PubChem BioAssay AID2283170 (EPA ToxCast)
Records with an inconclusive call do not appear. The source made the active and inactive calls. The calls were made as follows: active = hit-call score of the fitted dose curve at least 0.9, where 1 is the maximum; inconclusive = response in the unintended direction; inactive = score below 0.9.

Target: human Lymphocyte-cell Factor Kinase (Lck), LCK (gene 3932) (UniProt P06239)
Assay: NVS_ENZ_hLck: NovaScreen (NVS) Enzymatic Assay for human Lymphocyte-cell Factor Kinase (Lck)
Procedure: NVS_ENZ_hLck is a biochemical, single-readout assay that uses extracted gene-proteins in a cell-free assay. Measurements were taken 1 hour after chemical dosing in a 384-well plate.NVS_ENZ_hLck is one of one assay component(s) measured or calculated from the NVS_ENZ_hLck assay. It is designed to make measurements of enzyme activity, a form of enzyme reporter, as detected with fluorescence intensity signals by Fluorescence and electrophoretic mobility shift technology.Data from the assay component NVS_ENZ_hLck was analyzed into 1 assay endpoint. This assay endpoint, NVS_ENZ_hLck, was analyzed in the positive analysis fitting direction relative to DMSO as the negative control and baseline of activity. Using a type of enzyme reporter, loss-of-signal activity can be used to understand changes in the enzymatic activity as they relate to the gene LCK. Furthermore, this assay endpoint can be referred to as a primary readout, because this assay has produced […] where this one serves a enzymatic activity function. To generalize the intended target to other relatable targets, this assay endpoint is annotated to the kinase intended target family, where the subfamily is non-receptor tyrosine kinase.
Binding assays used specific radioligands (tritiated, iodinated) with non-radioactive competitive displacement ligands in agonist or antagonist protocols (as indicated) and various reference compounds and inhibitors to titrate specific binding to receptors and transporters. Most enzyme assays (CYPs, kinases, phosphatases, proteases, HDACs) used recombinant protein and specific substrates (fluorescence mostly, some colorimetric and radioactive) and inhibitors, followed by a biochemical separation of substrate and product. All assays for the biochemical HTS were initially run in duplicate at a single concentration (10 uM for CYP450 assays and 25 uM for all others). Assay-chemical combinations meeting a pre-defined threshold (e.g., 30% inhibition and other criteria defined below) were then run in singleton concentration-response format with maximum concentration of 20 uM for CYPs and 50 uM for all others. Each assay was run with positive and negative controls, and concurrent controls on every plate. The follow-up (secondary) screen tested active chemical-pairs in concentration series, as well as a few additional assays not tested in the primary screen, some selected negative inactives, and several cases re-run in the concentration series for confirmatory purposes.

Sequence of human Lymphocyte-cell Factor Kinase (Lck), LCK (gene 3932) (P06239 whole entry, looked up): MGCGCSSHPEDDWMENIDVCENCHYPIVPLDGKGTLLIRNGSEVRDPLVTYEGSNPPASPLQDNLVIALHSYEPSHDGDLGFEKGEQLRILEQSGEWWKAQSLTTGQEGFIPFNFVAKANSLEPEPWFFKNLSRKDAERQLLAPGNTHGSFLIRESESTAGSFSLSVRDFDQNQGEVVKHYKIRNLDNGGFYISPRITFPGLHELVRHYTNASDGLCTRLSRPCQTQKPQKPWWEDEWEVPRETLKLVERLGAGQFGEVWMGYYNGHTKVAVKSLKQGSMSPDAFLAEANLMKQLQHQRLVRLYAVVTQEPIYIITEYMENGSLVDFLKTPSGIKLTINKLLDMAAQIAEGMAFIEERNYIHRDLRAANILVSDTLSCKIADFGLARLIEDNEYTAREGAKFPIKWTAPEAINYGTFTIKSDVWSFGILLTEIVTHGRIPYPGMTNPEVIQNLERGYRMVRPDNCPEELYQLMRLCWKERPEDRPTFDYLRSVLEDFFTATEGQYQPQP

| SMILES | outcome | AC50 |
| --- | --- | --- |
| O=C(Nc1ccccc1)Nc1cnns1 | inactive | – |
| O=S(=O)(O)C(F)(F)C(F)(F)C(F)(F)C(F)(F)C(F)(F)C(F)(F)C(F)(F)C(F)(F)F | – | 43.9 µM (active) |
| C=CCC1=C(C)[C@@H](OC(=O)[C@@H]2[C@@H](C=C(C)C)C2(C)C)CC1=O | inactive | – |
| CNC(=S)S | inactive | – |
| CC[C@H](C)[C@H]1O[C@]2(C=C[C@@H]1C)C[C@@H]1C[C@@H](C/C=C(\C)[C@@H](O[C@H]3C[C@H](OC)[C@@H](O[C@H]4C[C@H](OC)[C@@H](NC)[C@H](C)O4)[C@H](C)O3)[C@@H](C)/C=C/C=C3\CO[C@@H]4[C@H](O)C(C)=C[C@@H](C(=O)O1)[C@]34O)O2 | – | 36 µM (active) |
| Cc1cnc(C2=NC(C)(C(C)C)C(=O)N2)c(C(=O)O)c1 (stereo not drawn) | inactive | – |
| S=C1NCCN1 | inactive | – |
| O=C(O)C(F)(F)C(F)(F)C(F)(F)C(F)(F)C(F)(F)C(F)(F)C(F)(F)F | inactive | – |
